In the library only some 6.7% were active in any assay of this set; here they are far more common.
SW480 rereplic: DNA re-replication induction in SW480 cells; SW480 DNA re-replication, Hoechst DNA content imaging, 48 h; Potency, µM (series often up to 46.1 µM), without a hit: top-dose re-replication activation, actives largely listed as activators; 340,000 compounds, 1.8% hits; further: % of control where 0% means no effect; nearly all actives have a fitted effect of over 55% in size
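Compounds, transferred as 23 nL by pin tool, were incubated with cells for 48 hr; DNA content per nucleus was then quantified by Hoechst staining and fluorescence plate imaging.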
PINK1 expr mod: changes PINK1 expression; PINK1 immunofluorescence, high-content cytometry, 24 h; Potency, µM (titrated, usually from 76.6 µM), inactives show top-dose activation (PINK1 increase), hits mostly activators; 410,000 compounds, 0.2% hits; AID 624263; active means well fitted activation curve with a large enough effect; inconclusive means small, poorly fitted or top-dose-only effect; cell line not stated here; further: % of control where 0% means no effect; nearly all actives have a fitted effect of over 65% in size
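PINK1 protein, normally rapidly degraded, was detected by immunofluorescence after 24 hour compound treatment of a stable cell line. Titration data (5 concentrations) came from laser-scanning cytometry, with CCCP-treated wells as controls.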
KB-V1 MDR tox: KB-V1 MDR subline cytotoxicity | KB-V1 MDR cells viability, CellTiter-Glo, 72 h | Potency, µM (doses to about 46.1 µM), hits mostly cytotoxic | 400,000 compounds, 3.4% hits | AID 1347076; further: on the % scale 0 is the no-effect control and ±100 the full control effect; nearly all actives have a fitted effect of over 60% in size
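Readout: CellTiter-Glo luminescence, 10 min after addition. Cells: KB-V1 MDR subline, 72 h at 37 degrees C with compound. Analysis: corrected, normalized data fitted to concentration-effect curves.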
KB-3-1 tox: KB-3-1 parental cell cytotoxicity. KB-3-1 viability, CellTiter-Glo ATP luminescence, 72 h. Potency, µM (doses to about 46.1 µM), actives largely listed as cytotoxic. 400,000 compounds, 1.4% hits. AID 1347075; further: on the % scale 0 is the no-effect control and ±100 the full control effect; nearly all actives have a fitted effect of over 60% in size
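Parental KB-3-1 adenocarcinoma cells in phenol-red-free DMEM with 10% FBS were pin-treated with compounds at several concentrations, incubated 72 h at 37 °C, and viability read by CellTiter-Glo luminescence; concentration-effect curves were fitted after normalization.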
MCF10A rerep: DNA re-replication induction in MCF 10a cells; MCF 10A DNA re-replication, Hoechst nuclear intensity, 48 h; Potency, µM (titrated, usually from 46.1 µM), without a hit: at the highest dose activity, positive = re-replication, most hits filed as activators; 350,000 compounds, 2.9% hits; AID 624296; further: % of control where 0% means no effect; nearly all actives have a fitted effect of over 50% in size
The depositor's hits bear a star; i = inactive; u = inconclusive; x = no result shown; [ ] = remark or other dose. Unless noted, the call rests on the fitted dose curve; in most records, active means well fitted curve in the direction sought with a large enough effect; inconclusive means small, poorly fitted or top-dose-only effect, or another doubt; inactive means no such curve, though single readings can be large; an effect the other way counts as inactive or inconclusive. Potency means the concentration at half of the fitted maximal effect.

SMILES	SW480 rereplic	PINK1 expr mod	KB-V1 MDR tox	KB-3-1 tox	MCF10A rerep
CCCCCCn1c(=O)[nH]c2c(c1=O)CCC2	4%	3%	i	i	5%
Cc1oc(-c2ccccc2NC(=O)C2CCC2)nc1CNC(=O)c1ccccn1	x	2%	x	x	x
Cc1cnc(NC(=O)c2cc3c(s2)CCCC3)s1	0%	11%	i	21µM*	u
O=C(Nc1ccc(S(=O)(=O)N2CCCC2)cc1)C1CC(=O)N(CCc2ccc(F)cc2)C1 (stereo not drawn)	0%	-2%	i	i	8%
CC(C)N1CCC2(CC1)N=C(c1ccc3c(c1)OCO3)CC(c1cc(Cl)ccc1O)N2 (stereo not drawn)	u	-4%	u	15µM*	5.8µM*
Cc1ccc(NC(=O)CSc2ncccn2)cc1S(=O)(=O)N1CCCCC1	4%	5%	u	i	0%
COc1ccccc1N1CCN(c2nc3ccc(C)cc3n3nnnc23)CC1	x	1%	x	x	x
CCN(CC)S(=O)(=O)c1cccc(-c2nnc(SCCOc3ccccc3)o2)c1	-2%	1%	16µM*	u	9%
CC(C)Cc1cc(C(=O)Nc2sc3c(c2C#N)CCCC3)no1	-2%	16%	i	i	19%
CC1(C)N=C(N)N=C(N)N1c1cccc(C#N)c1	u	-5%	i	16µM*	15%
CS(=O)(=O)N1CCN(c2ccccc2NC(=O)c2ccc([N+](=O)[O-])o2)CC1	2%	0%	u	i	u
COc1cccc(-c2cc(C(F)(F)F)n3ncc(S(=O)(=O)c4ccccc4)c3n2)c1	8.2µM*	18%[38.3 µM]	i	i	7.3µM*
CC(OC(=O)c1ccco1)C(=O)NCc1ccc2c(c1)OCO2 (stereo not drawn)	-6%	0%	i	i	2%
CCOC(=O)C1=CC[C@@H](c2ccccc2)N(S(=O)(=O)c2ccc(C)cc2)[C@H]1/C=C/c1ccccc1	x	2%	i	i	x
O=C(C1CCC(Cn2c(=S)[nH]c3ccccc3c2=O)CC1)N1CCN(c2ccccc2)CC1 (stereo not drawn)	0%	1%	i	i	u
COc1ccc(Cn2c(SCC#N)nc3ccc(N4CCOCC4)cc3c2=O)cc1	1%	4%	i	i	21µM*
O=C(NC(=S)Nc1ccccc1Br)C1CCCCC1	0%	12%	16µM*	i	u
Cc1nc2ncccn2c1-c1csc(Nc2ccc(N(C)C)cc2)n1	u	2%	u	0.012µM*	u
COc1ccc(-c2noc(CCC(=O)NCCCN3CCN(c4ccccc4F)CC3)n2)cc1	-8%	2%	i	i	23%
CSc1ccc(S(=O)(=O)N2CCC(C(=O)N3CCc4ccccc4C3)CC2)cc1	1%	1%	u	i	22%
CC1(C)C(O)=C(c2nc3ccccc3[nH]2)C(=N)N1c1ccccc1	9.2µM*	u	u	u	u
CC(=O)c1c(C)[nH]c(C(=O)OCC(=O)NCc2ccc(Cl)cc2)c1C	-39%	9%	i	u	u
Cc1ccc(C)c(S(=O)(=O)N2CCN(C(=O)Cc3c(F)cccc3Cl)CC2)c1	0%	-2%	7.3µM*	i	23%
CCCCn1c(=O)nc2n(-c3ccc(Cl)cc3)c3ccccc3cc-2c1=O	-4%	u	8.2µM*	i	-5%
O=C1CCC(C(=O)N2CCN(c3cnccn3)CC2)CN1CCc1ccccc1 (stereo not drawn)	x	1%	i	i	x
SMILES	SW480 rereplic	PINK1 expr mod	KB-V1 MDR tox	KB-3-1 tox	MCF10A rerep
CCCCCCSc1ccc(-c2nc3cc(C)ccn3c2NC2CCCCC2)cc1	10%	18µM*	u	u	18µM*
CCn1c(=S)[nH]c2scc(-c3cccs3)c2c1=O	158%	-1%	i	u	u
Cc1ccc(OCCOC(=O)Nc2ccccc2)cc1	-2%	5%	u	i	3%
O=C(C/C=N\O)Nc1ccc(Oc2ccccc2)cc1	17%	1%	i	i	20%
COCc1c(C(=O)N2CCc3ccccc32)oc2ccccc12	26%	3%	i	i	u
C[C@H](O)[C@@H]1CN2CCc3c([nH]c4ccc(-c5ccc6c(c5)OCO6)cc34)[C@@H]2C[C@@H]1N(C)C(=O)Nc1cc(Cl)cc(Cl)c1	x	13%	u	13µM*	x

Compound activity: PubChem, National Center for Advancing Translational Sciences (NCATS)
